# Assay results: PubChem BioAssay (NCI)
# Where “and” joins values, the source holds several entries; their conditions need not be identical. Identical values can stand only once. Compounds without any hit were thinned out: in the full panel of roughly 79,000, 15% have a hit. The source holds several records for some structures; these can differ, active in one and inactive in another. Calls of active or inactive are those of the source. Rule as the data show it: active = growth inhibition above about 70%; inactive = the rest.
# Tests used:
# [1] = NCI Yeast Anticancer Drug Screen. Data for the rad50 strain (AID 155);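 also: 0% = growth of vehicle-only cultures of the same strain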; settings: S. cerevisiae rad50 strain growth inhibition, stronger effect = higher value
# Outline: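 Growth of the mutant yeast was measured after compound exposure and referenced to vehicle-treated cultures.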
# [2] = NCI Yeast Anticancer Drug Screen. Data for the mec2-1 strain (AID 157); settings: S. cerevisiae mec2-1 strain, stronger effect = higher value
# Outline: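 Strain: mec2-1 (DNA repair/cell cycle alteration). Compound exposure, then growth measured; inhibition expressed relative to vehicle.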
# [3] = NCI Yeast Anticancer Drug Screen. Data for the sgs1 mgt1 strain (AID 161);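 also: 0% = growth of cultures given vehicle only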; settings: S. cerevisiae sgs1 mgt1 strain, stronger effect = higher value
# Outline: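 Read-out: growth inhibition vs vehicle controls. Cells: mutant yeast strain deficient in DNA damage repair.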
# [4] = NCI Yeast Anticancer Drug Screen. Data for the cln2 rad14 strain (AID 165);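 also: 0% = growth equal to vehicle treated cultures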; settings: S. cerevisiae cln2 rad14 strain, stronger effect = higher value
# Outline: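 Compounds are applied to the cln2 rad14 yeast strain, and growth is then compared with that of vehicle-treated cultures to give inhibition.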
# [5] = NCI Yeast Anticancer Drug Screen. Data for the bub3 strain (AID 167); settings: S. cerevisiae bub3 mutant strain, stronger effect = higher value
# Outline: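 Whole-cell yeast assay. The mutant strain was incubated with compounds, and growth inhibition was determined by comparison with vehicle-treated cells.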
# [6] = NCI Yeast Anticancer Drug Screen. Data for the mlh1 rad18 strain (AID 175); settings: S. cerevisiae mlh1 rad18 strain growth inhibition, stronger effect = higher value
# Outline: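 Read-out is yeast growth inhibition, calculated against vehicle-only controls. The compound was applied to a strain engineered with DNA damage repair alterations.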
# [7] = at 5.0 µM (retest, dose inferred, filed as 0.5)
# [8] = at 50.0 µM (retest, dose inferred, filed as 5.0)
Compound,"growth inhibition [1, 7]","growth inhibition [1, 8]",growth inhibition ([1]; at 50.0 µM),"growth inhibition [2, 7]","growth inhibition [2, 8]",growth inhibition ([2]; at 50.0 µM),"growth inhibition [3, 7]","growth inhibition [3, 8]",growth inhibition ([3]; at 50.0 µM),"growth inhibition [4, 7]","growth inhibition [4, 8]",growth inhibition ([4]; at 50.0 µM),"growth inhibition [5, 7]","growth inhibition [5, 8]",growth inhibition ([5]; at 50.0 µM),"growth inhibition [6, 7]","growth inhibition [6, 8]",growth inhibition ([6]; at 50.0 µM)
C=CC(=O)OCCOc1ccc(Cl)cc1Cl,1% (inactive),98% (active),57.2% (inactive),2% (inactive),99% (active),30.4% (inactive),6% (inactive),98% (active),73.2% (active),-1% (inactive),94% (active),-28.1% (inactive),12% (inactive),97% (active),24.2% (inactive),24% (inactive),98% (active),83.9% (active)
OCC1OC(Sc2ncc[nH]2)C(O)C(O)C1O (centres undefined),-12% (inactive),4% (inactive),5.1% (inactive) and 4.95% (inactive),-1% (inactive),-10% (inactive),-7.25% (inactive) and -9.95% (inactive),-30% (inactive),-11% (inactive),-4.55% (inactive) and -7.65% (inactive),11% (inactive),3% (inactive),4.15% (inactive) and 44.2% (inactive),0% (inactive),0% (inactive),-1.3% (inactive) and -3.2% (inactive),-18% (inactive),-14% (inactive),-17.8% (inactive) and -16.8% (inactive)
CN(C)c1ccc(/C=C/c2ccc3ccccc3[n+]2C)cc1,1% (inactive),98% (active),53.4% (inactive),3% (inactive),98% (active),99% (active),11% (inactive),97% (active),46.2% (inactive),3% (inactive),98% (active),98% (active),-9% (inactive),99% (active),84.2% (active),-15% (inactive),98% (active),98.3% (active)
CC(O)CN1CCN(CC(C)O)CC1.[I][Pt+2][I] (centres undefined),-5% (inactive),27% (inactive),59.7% (inactive),-295% (inactive),11% (inactive),37.2% (inactive),-1% (inactive),16% (inactive),78.9% (active),2% (inactive),7% (inactive),17.9% (inactive),-1% (inactive),2% (inactive),-2% (inactive),-2% (inactive),16% (inactive),92.7% (active)
CCn1c(-c2c(Cl)cc(O)cc2Cl)cc2c(Cl)cc(O)cc21,64% (inactive),99% (active),98.1% (active),97% (active),99% (active),99% (active),17% (inactive),98% (active),98.5% (active),13% (inactive),98% (active),98.5% (active),11% (inactive),96% (active),98% (active),22% (inactive),94% (active),98.6% (active)
CC(=O)Nc1cc(C)ccc1C,1% (inactive),-3% (inactive),-36.6% (inactive) and -46.2% (inactive),-2% (inactive),0% (inactive),15.4% (inactive) and -28.3% (inactive),0% (inactive),-3% (inactive),-1.25% (inactive) and -9.15% (inactive),-3% (inactive),4% (inactive),51.8% (inactive) and 34.4% (inactive),0% (inactive),-3% (inactive),42.2% (inactive) and -9.35% (inactive),3% (inactive),-4% (inactive),-36.9% (inactive) and -2% (inactive)
CCOc1ccc(NC(=O)C(=O)NO)cc1,7% (inactive),73% (active),83% (active),-25% (inactive),59% (inactive),71.8% (active),10% (inactive),67% (inactive),74% (active),6% (inactive),26% (inactive),52% (inactive),-8% (inactive),85% (active),79.5% (active),-14% (inactive),87% (active),79.7% (active)
CCOC(=O)C(C(=O)c1ccccc1)C(=O)c1ccccc1,29% (inactive),85% (active),-24.3% (inactive) and 90.8% (active),29% (inactive),93% (active),-14.4% (inactive) and 91.2% (active),37% (inactive),82% (active),-4.65% (inactive) and 92% (active),34% (inactive),56% (inactive),-21.1% (inactive) and 90.6% (active),35% (inactive),92% (active),-0.95% (inactive) and 90.5% (active),35% (inactive),97% (active),-22% (inactive) and 90.8% (active)
CN(C)c1ccc(/C=C/c2ccnc3ccccc23)c(Cl)c1,-7% (inactive),10% (inactive),-1.1% (inactive) and 16.1% (inactive),-7% (inactive),-4% (inactive),11.4% (inactive) and 3.15% (inactive),-1% (inactive),35% (inactive),-0.1% (inactive) and -2% (inactive),-22% (inactive),-29% (inactive),-32.5% (inactive) and 35.4% (inactive),-1% (inactive),43% (inactive),-1% (inactive) and 23.1% (inactive),-13% (inactive),28% (inactive),-5.45% (inactive) and -11.5% (inactive)
C[N+]1(C)CCC(c2ccccc2)(c2ccccc2)C(=O)C1,-12% (inactive),-8% (inactive),16.6% (inactive) and 13.2% (inactive),-15% (inactive),-3% (inactive),9.05% (inactive) and 19.3% (inactive),-8% (inactive),-2% (inactive),6.2% (inactive) and 21.8% (inactive),-9% (inactive),-11% (inactive),47.4% (inactive) and -25.8% (inactive),-22% (inactive),-27% (inactive),-8.9% (inactive) and 8.6% (inactive),-10% (inactive),-14% (inactive),24.1% (inactive) and -10.6% (inactive)
CC(=O)Nc1nc([N+](=O)[O-])c(C(C)C)s1,4% (inactive),1% (inactive),10.1% (inactive),-2% (inactive),4% (inactive),10.6% (inactive),3% (inactive),4% (inactive),-1.85% (inactive),-6% (inactive),-4% (inactive),1.55% (inactive),-3% (inactive),9% (inactive),-7.8% (inactive),5% (inactive),15% (inactive),18.2% (inactive)
COc1cccc2c1C(=O)c1c(O)c3c(c(O)c1C2=O)C[C@@](O)(C(=O)CO)C[C@@H]3OC1CC(N)C(O)C(C)O1 (some centres undefined),91% (active) and 50% (inactive) and -5% (inactive),99% (active) and 94% (active) and 0% (inactive),92.2% (active) and 94.8% (active) and 20.2% (inactive),41% (inactive) and 20% (inactive) and -6% (inactive),99% (active) and 82% (active) and -16% (inactive),93.7% (active) and 52.2% (inactive) and -26% (inactive),53% (inactive) and 15% (inactive) and 4% (inactive),99% (active) and 88% (active) and -2% (inactive),94.6% (active) and 88% (active) and 5% (inactive),25% (inactive) and 5% (inactive) and -23% (inactive),98% (active) and 49% (inactive) and 1% (inactive),90.5% (active) and 11.1% (inactive) and 91.5% (active),57% (inactive) and 2% (inactive) and 22% (inactive),98% (active) and 72% (active) and 17% (inactive),93.7% (active) and 88.8% (active) and -40.1% (inactive),69% (inactive) and 44% (inactive) and -8% (inactive),98% (active) and 84% (active) and -10% (inactive),92.8% (active) and 89.8% (active) and 46.3% (inactive)
Cn1c2ccccc2c(=O)c2ccccc21,4% (inactive),38% (inactive),-16.6% (inactive) and 82% (active),23% (inactive),9% (inactive),-18.9% (inactive) and 13.4% (inactive),-5% (inactive),9% (inactive),-17.4% (inactive) and 18.6% (inactive),-4% (inactive),-2% (inactive),-11.3% (inactive) and -35.4% (inactive),-9% (inactive),1% (inactive),14.2% (inactive) and 3.6% (inactive),-1% (inactive),20% (inactive),-28.4% (inactive) and 31.8% (inactive)
